Only some compounds are listed: those with a hit (about 1.2% of all), similar ones and a draw of the others.
PfHsp40 yeast: rescue of PfHsp40-mediated yeast toxicity | S. cerevisiae expressing PfHsp40, growth rescue, ATP luminescence | growth rescue, % at 12.5 µM | hit rate 0.68% among 340,000 | AID 504582; in the data active = growth rescue above about 28%, passing the limit was not always enough;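 note: yeast W303a lacking pdr1 and pdr3 grown in galactose medium; growth measured after three days at 30 °C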
ugtP null kill: growth inhibition of S. aureus ugtP deletion strain | S. aureus RN4220 ugtP deletion, OD600 growth, 16 h | growth inhibition, % (test concentration not listed) | hit rate 0.54% among 330,000 | AID 1259309; in the data active = growth inhibition above about 68%;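 note: plate controls were untreated wells for no effect and antibiotic for full effect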
TcdB inh: TcdB glycohydrolase inhibition. P18177. TcdB glycohydrolase enzymatic assay, plate reader. inhibition, % at 9.99 µM. hit rate 0.24% among 350,000. AID 652162; in the data active = inhibition above about 10%
PrP 5UTR inh: inhibition of PrP 5' UTR reporter expression. cell-based PrP 5' UTR mRNA reporter, plate reader. inhibition, % (test concentration not listed). hit rate 0.35% among 340,000; in the data active = inhibition above about 52%; note: 0 = median of the neutral control wells
RN4220 kill: kills Staphylococcus aureus RN4220; S. aureus RN4220 growth, OD600, 16 h; inhibition, % (no concentration beside the values); hit rate 0.33% among 330,000; in the data active = inhibition above about 85%;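 note: plate controls were untreated cells for no effect and reference antibiotic for full effect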
* = called active by the depositor; nt = no result given.

SMILES	PfHsp40 yeast	ugtP null kill	TcdB inh	PrP 5UTR inh	RN4220 kill
NC(=O)NC[C@@H]1CC[C@@H](Cc2ccc(-c3ccccc3)cc2)O1	0	2	nt	-77	4
CC(C)COc1ccc(-c2nn(-c3ccccc3)cc2/C=C2/SC(=S)N(CC(=O)O)C2=O)cc1	-1	71	0	-28	98*
Cc1ccc(NC(=O)C(OC(=O)c2ccc(C=O)cc2)c2ccccc2)cc1Cl (stereo not drawn)	1	90*	nt	-18	-13
Cc1ccc(C(=O)Cc2ccccc2)c(O)c1	-2	6	1	-56	3
Cc1cc(NCc2ccccn2)n2nc(C)c(-c3ccc(Cl)cc3)c2n1	8	-18	1	-17	1
Cc1cc(N2CCCC2=O)cc(C)c1S(=O)(=O)Nc1c(C)nn(C)c1C	2	1	42*	-25	6
C/C=C/c1ccc([C@H]2[C@@H](C#N)N(c3ncc(CC)s3)[C@H]2CO)cc1	nt	nt	-1	nt	nt
O=C(N[C@H]1C=C[C@H](CC(=O)N2CCOCC2)O[C@H]1CO)c1cccc(F)c1	nt	nt	-1	nt	nt
Cc1nnc(SCC2=C(C(=O)O)N3C(=O)C(NC(=O)Cn4ncc(Cl)c4C)C3SC2)s1 (stereo not drawn)	1	99*	0	-32	99*
CC(=NNc1ccc2nncn2n1)c1cccs1	nt	-2	nt	nt	2
CCCCCCOc1ccc(C(C)=NNC2=NCCN2)cc1[N+](=O)[O-]	nt	73	nt	nt	37
CCOc1ccc(C=NNC(=O)CC(=O)NCCc2ccccc2)cc1	nt	11	nt	nt	5
CCOC(=O)/C(=N/Nc1ccc(Br)cc1)N1CC(C)OC(C)C1 (stereo not drawn)	36*	10	34*	-16	4
Cc1cc(COC(=O)C2N3C(=O)C(NC(=O)COc4ccccc4)C3SC2(C)C)on1 (stereo not drawn)	nt	100*	nt	nt	100*
C[C@H](CO)N1C[C@H](C)[C@H](CN(C)S(=O)(=O)c2ccc(F)cc2)Oc2ccc(NC(=O)C3CC3)cc2CC1=O	nt	nt	0	nt	nt
COc1ccc(Br)c(C(=O)OCC(=O)N2CCC(Cc3ccccc3)CC2)c1	27*	0	1	5	-1
CC/C(=C(/CC)c1ccc(O)cc1)c1ccc(O)cc1	107*	nt	1	nt	nt
Cc1cccc(Nc2nc(N)c([N+](=O)[O-])c(N3CC(C)CC(C)C3)n2)c1 (stereo not drawn)	64*	57	1	-9	-1
CC(=O)Nc1cc(C(C)(C)C)c(O)c(C(C)(C)C)c1	0	-17	nt	-17	7
COc1ccc2c(COC(=O)c3cccc(S(=O)(=O)NCC(C)C)c3)cc(=O)oc2c1	0	-9	3	-28	13
CC(C)NC(=O)Nc1ccc2c(c1)C(=O)N([C@@H](C)CO)C[C@H](C)[C@H](CN(C)Cc1ccc(C(F)(F)F)cc1)OCCCC[C@H](C)O2	nt	nt	1	nt	nt
O=C(c1ccccc1)c1ccc(Cn2cc(-c3ccccc3)nn2)cc1	723*	10	2	-26	5
Cc1ccccc1-n1c(C)n[nH]c1=S	-1	2	1	-18	1
O=Nc1c(O)c2ccccc2c2ccccc12	24	99*	-3	-65	100*
Nc1nc(Cl)cc(NCCc2ccc(O)cc2)n1	0	12	14*	9	1
SMILES	PfHsp40 yeast	ugtP null kill	TcdB inh	PrP 5UTR inh	RN4220 kill
Cc1ccc(S(=O)(=O)Nc2ccc3c(c2)C(=O)N([C@@H](C)CO)C[C@@H](C)[C@@H](CN(C)C(=O)c2ccccc2)OCCCC[C@H](C)O3)cc1	nt	nt	1	nt	nt
O=C(C1CCCCC1)N1CC2(C1)[C@@H](c1ccccc1)[C@@H](CO)N2Cc1ccccc1F	nt	nt	0	nt	nt
CN1CC(=O)N/C1=N\C(=O)Nc1ccc(O)cc1	-1	7	13*	-20	4
O=C(O)c1ccc(C=NNc2nc3ccccc3[nH]2)cc1	nt	1	nt	nt	5
CCOc1cccc(C=NNC(=S)Nc2cc(S(=O)(=O)N3CCOCC3)ccc2N2CCOCC2)c1O	nt	-13	nt	nt	6
COc1cc2c(cc1OC)CN(C(=O)c1ccc([N+](=O)[O-])o1)CC2	63*	17	-1	9	18
O=C1COc2ccccc2N1Cc1ccccc1Cl	50*	3	nt	-15	3
COc1ccccc1OCC(=O)NN=CC=Cc1ccc([N+](=O)[O-])o1	nt	100*	nt	nt	101*
COc1ccc(C#Cc2cnc3c(c2)C(=O)N([C@@H](C)CO)C[C@@H](C)[C@H](CN(C)C(=O)CC2CC2)O3)cc1	nt	nt	1	nt	nt
COc1ccc(C=NNC(=O)c2cccc([N+](=O)[O-])c2)cc1OC(=O)c1ccccc1	nt	-6	nt	nt	3
COc1ccc(CCNC(=O)CCCn2nc(C)n3ccnc3c2=O)cc1OC	1	-4	14*	8	-8
Cc1ccc(CCNC(=O)c2nnn(-c3cc(C)cc(C)c3)c2N)cc1	48*	0	nt	7	1
CC(C)(C)OC(=O)NCCCCCNC(=O)c1nc[nH]c1C(=O)NCCCCCNC(=O)OC(C)(C)C	45*	1	2	0	6
O=C(CN1C(=O)c2ccccc2S1(=O)=O)c1cccc(Br)c1	0	11	-1	52	3
O=C(Nc1ccccc1Cl)ON=Cc1ccncc1	nt	2	nt	nt	2
O=[N+]([O-])c1ccccc1C=NNc1nnc(-c2ccccc2)c(-c2ccccc2)n1	nt	-4	nt	nt	5
CN1/C(=C\C(=O)Nc2ccc(Cl)cc2)C(C)(C)c2ccccc21	0	97*	0	-14	94*
Cc1ccccc1CN1C(=O)c2ccccc2S1(=O)=O	-1	5	0	-21	3
O=C(C[C@H]1CC[C@H]2[C@@H](COC[C@@H](O)CN2Cc2ccccc2)O1)NCCc1ccccc1	nt	nt	15*	nt	nt
O=C(O)c1cc(NCc2c(F)cccc2Cl)ccc1N1CCOCC1	105*	6	nt	-5	6
COc1cc(OC)cc(C(=O)O/N=C(\N)c2ccccn2)c1	nt	-5	1	nt	1
O=C(N[C@@H](Cc1ccccc1)C(=O)CCl)OCc1ccccc1	320*	nt	0	-3	nt
NC1=NC[C@@H](Cc2ccc(O)cc2)N1CCc1cccc(F)c1	0	nt	1	-9	nt
O=S(=O)(c1ccc(F)cc1)N1CCCC1	37*	9	0	-22	1
O=C(c1ccccc1)c1coc2ccc(O)c(Cl)c12	0	2	12*	-30	8
SMILES	PfHsp40 yeast	ugtP null kill	TcdB inh	PrP 5UTR inh	RN4220 kill
CNC(=S)N/N=C/c1c(C(=O)OC)cnn1-c1ccc(F)cc1F	-1	nt	12*	-18	nt
COC(=O)c1ccc(Oc2nc3c(c(=O)n(C)c(=O)n3C)n2CCC(C)C)cc1	-1	11	nt	-3	2
Cc1ccc(Nc2ccc(N)cc2S(=O)(=O)O)cc1	8	13	0	-36	5
COc1cc(Cn2nnc3ccccc32)ccc1O	1	8	18*	-13	-1
O=C(Nc1ccc2oc(=O)ccc2c1)c1cc2ccccc2o1	1	-15	nt	-99	5
C[C@H]1CN([C@@H](C)CO)S(=O)(=O)c2ccc(-c3cccc(C(=O)N(C)C)c3)cc2O[C@@H]1CN(C)C	nt	nt	1	nt	nt
